Assay results taken from PubChem BioAssay (Tox21).
A number with no mark means an inactive call. Entries that show only a call come without a potency. Activity calls are given as the source filed them. The call rests on the fitted dose curve; in most records, active means well fitted curve in the direction sought with a large enough effect in the repeat runs; inconclusive means weak or mixed curves; inactive means flat fitted curve, though single readings scatter.

Assay: qHTS assay to test for compound auto fluorescence at 590 nm (red) in HEK293 cell free culture (AID 720683)
Details: cell-free medium autofluorescence, Ex540/Em590 red; series mostly up to 91.3 µM
Description: U.S. Tox21 Program National Center for Advancing Translational Sciences [NCATS] NIH Chemical Genomics Center [NCGC] U.S. Environmental Protection Agency [EPA] National Institutes of Environmental Health Sciences [NIEHS] National Toxicology Program [NTP] U.S. Food and Drug Administration [FDA] Tox21 Assay Overview: Compound auto fluorescence often interferes with screening of the compound library against various biological targets and signaling pathways. Some of these compounds may have fluorophoric properties. Such properties may interfere with the assay outputs resulting in false positives and/or negatives. To decrease such complications and ensure the compound activities are relevant in terms of biological response, the Tox21 10K compound library was screened for auto fluorescence. From the fluorophores used as reporter signals in our screening assays, the auto fluorescence equivalencies of compounds against three fluorophores have been evaluated: Triamterene, Fluorescein and Rose Bengal sodium for blue, green and red fluorescence, respectively. The fluorescence intensities were measured using Excitation/Emission wavelengths at 405/460nm, 485/535nm and 540/590nm for blue, green and red labels, respectively. This assay includes the red fluorescence data.
Tox21 Assay Protocol Summary: 5 uL of culture medium (DMEM containing 10% FBS) per well was dispensed into black wall/clear bottom 1536-well plates using a Multidrop Combi Dispenser (ThermoFisher Scientific, Waltham, MA). After 23 nL compound or DMSO vehicle was transferred into assay plate by a pintool work station (Kalypsys, San Diego, CA), fluorescence intensities in the assay plates were measured by an Envision (PerkinElmer, Shelton, CT) plate reader using three labels for measuring blue, green and red fluorescence at […] 460, 535 and 590nm respectively.

SMILES | Potency | fluorescence, % of fluorescent control
O=C1OC2(c3ccc(O)cc3Oc3cc(O)ccc32)c2ccc(N=C=S)cc21 | inactive | 
O=S(=O)(O)c1ccc(N=Nc2c(O)ccc3ccccc23)cc1 | inactive | 
CNC(=O)c1ccccc1Sc1ccc2c(/C=C/c3ccccn3)n[nH]c2c1 | inactive | 
O=C(c1ccc(O)c(O)c1)c1ccc(O)cc1O | inactive | 
CCn1c2ccccc2c2cc([N+](=O)[O-])ccc21 | inactive | 
CCCC(=O)OCCc1ccccc1 | inactive | 
CCCCOC(=O)CC | inactive | 
c1ccc(C(O[C@@H]2CCCN(CCc3ccc4c(c3)OCO4)C2)c2ccccc2)cc1 | inactive | 
CCc1ccc(Br)cc1 | inactive | 
CN(C)Cc1ccccc1O | inactive | 
CCO[Si](OCC)(OCC)OCC | inactive | 
CCc1oc2ccccc2c1C(=O)c1cc(I)c(O)c(I)c1 | inactive | 
CCO[C@@H]1O[C@H](C(COCc2ccccc2)OCc2ccccc2)[C@H](OCc2ccccc2)[C@H]1O (stereo not given in full) |  | -0.0196% [at 18.6 µM]
COC(=O)c1ccccc1C | inactive | 
Nc1cc(Cl)c(O)c(Cl)c1 | inactive | 
OC[C@H]1O[C@H](O[C@H]2O[C@H](CO)[C@@H](O)[C@H](O)[C@H]2O)[C@H](O)[C@@H](O)[C@@H]1O | inactive | 
Cc1cc(-c2ccc(N=Nc3cc(S(=O)(=O)O)c4ccccc4c3N)c(C)c2)ccc1N=Nc1cc(S(=O)(=O)O)c2ccccc2c1N | inactive | 
Nc1ccc(NCCO)c([N+](=O)[O-])c1 | inactive | 
Sc1nc2ccccc2s1 | inactive | 
CCc1cccc(CC)c1NC(=O)CN(CC(=O)O)CC(=O)O |  | 0.184% [at 18.6 µM]

SMILES | Potency | fluorescence, % of fluorescent control
CN1CCN(Cc2cc(-c3ccc4[nH]c(=O)oc4c3)co2)[C@@H](c2ccc(F)cc2)C1 | inactive | 
CCOC(=O)NNc1ccc(N(CC)CC(C)O)nn1 (stereo not given) | inactive | 
CC(=O)CC(=O)Nc1ccc(S(=O)(=O)O)cc1 | inactive | 
CC(=O)Oc1cc2c(s1)CCN(C(C(=O)C1CC1)c1ccccc1F)C2 (stereo not given) | inactive | 
CC(C)=CCC1=C(O)c2ccccc2C(=O)C1=O | inactive | 
O=C(/C=C/c1ccc(O)c(O)c1)O[C@@H](C(=O)O)[C@@H](OC(=O)/C=C/c1ccc(O)c(O)c1)C(=O)O | inactive | 
COCCOc1cc2cc(C(=O)NC3CCN(C(C)C)CC3)n(CC(=O)Nc3ccc(Cl)cn3)c2cn1 | inactive | 
C=CCn1c(=O)n(CC=C)c(=O)n(CC=C)c1=O | inactive | 
CN1CCCCC1CCN1c2ccccc2Sc2ccc(S(C)=O)cc21 (stereo not given) | inactive | 
CC(C)(C)c1ccc(C(O)CCCN2CCC(C(O)(c3ccccc3)c3ccccc3)CC2)cc1 (stereo not given) | inactive | 
Nc1nc2c(ncn2COCCO)c(=O)[nH]1 |  | 0.0201% [at 18.6 µM]
O=S(=O)(O)c1ccccc1/C=C/c1ccc(-c2ccc(/C=C/c3ccccc3S(=O)(=O)O)cc2)cc1 | inactive | 
CC[N+](CC)(CC)CCOC(=O)C(C1CCCC1)C1CCCC1 | inactive | 
CC1=Nc2ccccc2C1(C)C | inactive | 
CCC(=O)C(=O)CC | inactive | 
C=Cc1cccc(C)c1 | inactive | 
c1ccc(SSc2ccccc2)cc1 | inactive | 
Nc1ccc(C(=O)O)c(O)c1 | inactive | 
CC(C)OC(=O)C(O)(CC(=O)O)CC(=O)O | inactive | 
CN(C)c1ccc(C(=C2C=CC(=[N+](C)C)C=C2)c2ccc(N(C)C)cc2)cc1 | inactive | 
